Laboratory results: PubChem BioAssay (NCI)
Compounds without any hit were thinned out: in the full panel of roughly 79,000, 15% have a hit. Calls of active or inactive are those of the source. Rule as the data show it: active = growth inhibition above about 70%; inactive = the rest.

Legend:
[1] = NCI Yeast Anticancer Drug Screen. Data for the rad52 strain (AID 147);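 also: 0% = growth of vehicle-treated control cultures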; conditions: S. cerevisiae rad52 mutant growth inhibition, hits give high values
In short: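 Compounds are applied to a genetically defined yeast strain lacking normal DNA damage repair, and inhibition of growth is expressed relative to cultures given vehicle only.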

[2] = NCI Yeast Anticancer Drug Screen. Data for the wt1 strain (AID 149);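 also: 0% = growth of vehicle-treated wt1 cultures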; conditions: S. cerevisiae wt1 strain (SPY 50644) growth inhibition, hits give high values
In short: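 Growth inhibition read against vehicle controls after compound exposure of the wt1 yeast strain.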

[3] = NCI Yeast Anticancer Drug Screen. Data for the rad50EPP+ strain (AID 151);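 also: 0% = growth of vehicle-treated control cultures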; conditions: S. cerevisiae rad50 mutant strain, hits give high values
In short: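 Compounds were applied to the rad50EPP+ yeast strain, which bears a defined DNA repair alteration, and growth inhibition was determined relative to vehicle-treated cultures.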

[4] = NCI Yeast Anticancer Drug Screen. Data for the rad50 strain (AID 155);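 also: 0% = growth of vehicle-only cultures of the same strain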; conditions: S. cerevisiae rad50 strain growth inhibition, hits give high values
In short: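 Readout: growth inhibition relative to vehicle-treated cultures. Compound exposure was carried out in a genetically defined yeast strain deficient in DNA damage repair.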

[5] = NCI Yeast Anticancer Drug Screen. Data for the mec2-1 strain (AID 157); conditions: S. cerevisiae mec2-1 strain, hits give high values
In short: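 Strain: mec2-1 (DNA repair/cell cycle alteration). Compound exposure, then growth measured; inhibition expressed relative to vehicle.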

[6] = NCI Yeast Anticancer Drug Screen. Data for the rad14 strain (AID 159);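 also: 0% = growth of vehicle-treated control cultures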; conditions: S. cerevisiae rad14 strain growth inhibition, hits give high values
In short: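 Growth inhibition vs vehicle controls; genetically altered yeast strain (DNA damage repair defect) treated with test compounds.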

[7] = NCI Yeast Anticancer Drug Screen. Data for the CLN2oe strain (AID 163);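 also: 0% = growth of vehicle-only control cultures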; conditions: S. cerevisiae CLN2oe strain, hits give high values
In short: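 Growth of a genetically modified yeast strain is measured after compound exposure and compared with cultures given vehicle alone.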

[8] = NCI Yeast Anticancer Drug Screen. Data for the cln2 rad14 strain (AID 165);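 also: 0% = growth equal to vehicle treated cultures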; conditions: S. cerevisiae cln2 rad14 strain, hits give high values
In short: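 Compounds are applied to the cln2 rad14 yeast strain, and growth is then compared with that of vehicle-treated cultures to give inhibition.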

[9] = NCI Yeast Anticancer Drug Screen. Data for the bub3 strain (AID 167); conditions: S. cerevisiae bub3 mutant strain, hits give high values
In short: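 Readout: yeast growth inhibition, expressed relative to vehicle-only wells. The test organism is a mutant strain from a panel with lesions in DNA repair or checkpoint genes.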

[10] = NCI Yeast Anticancer Drug Screen. Data for the mlh1 strain (AID 171);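 also: 0% = growth of vehicle-treated control cultures of the same strain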; conditions: S. cerevisiae mlh1 strain growth inhibition, hits give high values
In short: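 Growth of the mutant yeast strain after compound exposure, expressed as inhibition relative to vehicle-only controls.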

[11] = NCI Yeast Anticancer Drug Screen. Data for the sgs1 strain (AID 173);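 also: 0% = growth of vehicle-only control cultures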; conditions: S. cerevisiae sgs1 mutant, hits give high values
In short: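 Growth of a yeast strain bearing a defined genetic alteration is measured after compound treatment. Inhibition is expressed relative to vehicle-only controls.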

[12] = NCI Yeast Anticancer Drug Screen. Data for the mlh1 rad18 strain (AID 175); conditions: S. cerevisiae mlh1 rad18 strain growth inhibition, hits give high values
In short: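 Read-out is yeast growth inhibition, calculated against vehicle-only controls. The compound was applied to a strain engineered with DNA damage repair alterations.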

[13] = NCI Yeast Anticancer Drug Screen. Data for the rad18 strain (AID 177); conditions: S. cerevisiae rad18 mutant growth inhibition, hits give high values
In short: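 Growth of the mutant yeast strain after compound exposure, normalised to vehicle-only cultures.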

[14] = NCI Yeast Anticancer Drug Screen. Data for the mgt1 strain (AID 153); conditions: S. cerevisiae mgt1 mutant growth inhibition, hits give high values
In short: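 Strain: mgt1 yeast, one of a set carrying defined DNA damage repair or cell cycle control alterations. Compound-treated growth compared with vehicle.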

[15] = NCI Yeast Anticancer Drug Screen. Data for the sgs1 mgt1 strain (AID 161);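 also: 0% = growth of cultures given vehicle only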; conditions: S. cerevisiae sgs1 mgt1 strain, hits give high values
In short: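 Genetically altered yeast, compound exposure, growth inhibition relative to vehicle.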

[16] = NCI Yeast Anticancer Drug Screen. Data for the wt2 strain (AID 169);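 also: 0% = growth of vehicle-treated yeast cultures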; conditions: S. cerevisiae wt2 strain growth inhibition, hits give high values
In short: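 This strain belongs to a panel of yeast strains with defined genetic alterations in DNA damage repair or cell cycle control. Compounds are applied, and growth inhibition is measured against vehicle-treated cultures.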

[17] = at 5.0 µM (retest, dose inferred, filed as 0.5)
[18] = at 50.0 µM (retest, dose inferred, filed as 5.0)

Measured: growth inhibition

O=c1[nH]cc(F)c(=O)[nH]1
inactive: [1]; at 1.2 µM 2% | [1]; at 3.7 µM 14% | [1]; at 11.0 µM 39% | [2]; at 1.2 µM -1% | [2]; at 3.7 µM -1% | [2]; at 11.0 µM 9% | [2]; at 33.0 µM 34% | [2]; at 100.0 µM 64% | [3]; at 1.2 µM 4% | [3]; at 3.7 µM 31% | [4]; at 1.2 µM 2% | [4]; at 3.7 µM 17% | [4]; [17] 26% | [4]; at 11.0 µM 43% | [5]; at 1.2 µM 11% | [5]; at 3.7 µM 12% | [5]; [17] 26% | [5]; at 11.0 µM 14% | [5]; at 33.0 µM 14% | [5]; at 50.0 µM 53.7% | [5]; at 100.0 µM 9% | [6]; at 1.2 µM 1% | [6]; at 3.7 µM 10% | [6]; at 11.0 µM 17% | [6]; at 33.0 µM 54% | [7]; at 1.2 µM 21% | [7]; at 3.7 µM 23% | [7]; at 11.0 µM 21% | [7]; at 33.0 µM 19% | [7]; at 100.0 µM 18% | [8]; [17] 17% | [8]; at 50.0 µM 66.7% | [9]; at 1.2 µM 6% | [9]; at 3.7 µM 7% | [9]; [17] 2% | [9]; at 11.0 µM 5% | [9]; at 33.0 µM 19% | [9]; at 50.0 µM 44.6% | [9]; at 100.0 µM 3% | [10]; at 1.2 µM 4% | [10]; at 3.7 µM 8% | [10]; at 11.0 µM 23% | [11]; at 1.2 µM 10% | [11]; at 3.7 µM 44% | [12]; [17] 16% | [13]; at 1.2 µM 0% | [13]; at 3.7 µM 10% | [13]; at 11.0 µM 46% | [13]; at 33.0 µM 68%
active: [1]; at 33.0 µM 71% | [1]; at 100.0 µM 88% | [3]; at 11.0 µM 73% | [3]; at 33.0 µM 92% | [3]; at 100.0 µM 96% | [4]; at 33.0 µM 77% | [4]; [18] 89% | [4]; at 50.0 µM 93.2% | [4]; at 100.0 µM 91% | [5]; [18] 96% | [6]; at 100.0 µM 77% | [8]; [18] 73% | [9]; [18] 81% | [10]; at 33.0 µM 72% | [10]; at 100.0 µM 93% | [11]; at 11.0 µM 79% | [11]; at 33.0 µM 92% | [11]; at 100.0 µM 96% | [12]; [18] 86% | [12]; at 50.0 µM 89.2% | [13]; at 100.0 µM 86%

O=C(O)[C@H]1[C@@H](C2CCCCC2)O[C@@H](C2CCCCC2)O[C@H]1C(F)(F)F
active: [4]; at 50.0 µM 88.1% | [5]; at 50.0 µM 91.8% | [15]; at 50.0 µM 85.5% | [8]; at 50.0 µM 87.3% | [9]; at 50.0 µM 87.8% | [12]; at 50.0 µM 83.8%
inactive: [2]; at 1.2 µM -3% | [2]; at 3.7 µM 0% | [2]; at 11.0 µM 0% | [2]; at 33.0 µM 0% | [2]; at 100.0 µM 1% | [3]; at 1.2 µM -4% | [3]; at 3.7 µM -1% | [3]; at 11.0 µM 2% | [3]; at 33.0 µM -2% | [3]; at 100.0 µM -3% | [14]; at 1.2 µM 0% | [14]; at 3.7 µM -4% | [14]; at 11.0 µM 10% | [14]; at 33.0 µM -17% | [14]; at 100.0 µM 0% | [4]; at 1.2 µM -4% | [4]; at 3.7 µM -5% | [4]; [17] -46% | [4]; at 11.0 µM -19% | [4]; at 33.0 µM -4% | [4]; [18] 61% | [4]; at 100.0 µM -2% | [5]; at 1.2 µM 2% | [5]; at 3.7 µM -2% | [5]; [17] -19% | [5]; at 11.0 µM 1% | [5]; at 33.0 µM -4% | [5]; [18] 16% | [5]; at 100.0 µM 5% | [6]; at 1.2 µM -1% | [6]; at 3.7 µM -1% | [6]; at 11.0 µM 0% | [6]; at 33.0 µM 0% | [6]; at 100.0 µM -1% | [15]; [17] -25% | [15]; [18] 12% | [7]; at 1.2 µM -1% | [7]; at 3.7 µM -1% | [7]; at 11.0 µM -13% | [7]; at 33.0 µM -8% | [7]; at 100.0 µM 4% | [8]; [17] -11% | [8]; [18] -8% | [9]; at 1.2 µM -4% | [9]; at 3.7 µM 2% | [9]; [17] -20% | [9]; at 11.0 µM 3% | [9]; at 33.0 µM -2% | [9]; [18] 5% | [9]; at 100.0 µM -1% | [16]; at 1.2 µM -2% | [16]; at 3.7 µM -3% | [16]; at 11.0 µM -3% | [16]; at 33.0 µM -4% | [16]; at 100.0 µM -1% | [10]; at 1.2 µM -3% | [10]; at 3.7 µM -1% | [10]; at 11.0 µM -4% | [10]; at 33.0 µM -5% | [10]; at 100.0 µM 3% | [11]; at 1.2 µM -2% | [11]; at 3.7 µM 0% | [11]; at 11.0 µM 1% | [11]; at 33.0 µM 1% | [11]; at 100.0 µM 1% | [12]; [17] -3% | [12]; [18] 18%

Cc1ccc(N(C=O)c2c([N+](=O)[O-])cc([N+](=O)[O-])c3c2=[N+]([O-])CN=3)cc1
inactive: [2]; at 1.2 µM 3% | [2]; at 3.7 µM 23% | [2]; at 11.0 µM 20% | [3]; at 1.2 µM 35% | [3]; at 3.7 µM 51% | [14]; at 1.2 µM 10% | [14]; at 3.7 µM -1% | [14]; at 11.0 µM 52% | [4]; at 1.2 µM 9% | [4]; at 3.7 µM 18% | [4]; [17] 13% | [4]; at 11.0 µM 25% | [5]; at 1.2 µM 8% | [5]; at 3.7 µM 19% | [5]; [17] 6% | [5]; at 11.0 µM 32% | [5]; at 50.0 µM 27.6% | [6]; at 1.2 µM -15% | [6]; at 3.7 µM 1% | [6]; at 11.0 µM 30% | [15]; [17] 12% | [15]; at 50.0 µM 58.8% | [7]; at 1.2 µM -3% | [7]; at 3.7 µM 8% | [7]; at 11.0 µM 34% | [8]; [17] 28% | [8]; at 50.0 µM 31.6% | [9]; at 1.2 µM -1% | [9]; at 3.7 µM 5% | [9]; [17] 38% | [9]; at 11.0 µM 19% | [9]; at 50.0 µM 11% | [16]; at 1.2 µM 9% | [16]; at 3.7 µM 17% | [16]; at 11.0 µM 46% | [10]; at 1.2 µM -1% | [10]; at 3.7 µM 6% | [10]; at 11.0 µM 48% | [11]; at 1.2 µM 16% | [11]; at 3.7 µM 21% | [11]; at 11.0 µM 51% | [12]; [17] 12% | [12]; at 50.0 µM 41.3% | [13]; at 1.2 µM 0% | [13]; at 3.7 µM 14% | [13]; at 11.0 µM 47%
active: [2]; at 33.0 µM 89% | [2]; at 100.0 µM 98% | [3]; at 11.0 µM 84% | [3]; at 33.0 µM 95% | [3]; at 100.0 µM 97% | [14]; at 33.0 µM 96% | [14]; at 100.0 µM 98% | [4]; at 33.0 µM 92% | [4]; [18] 83% | [4]; at 50.0 µM 71.5% | [4]; at 100.0 µM 98% | [5]; at 33.0 µM 95% | [5]; [18] 91% | [5]; at 100.0 µM 98% | [6]; at 33.0 µM 94% | [6]; at 100.0 µM 97% | [15]; [18] 84% | [7]; at 33.0 µM 95% | [7]; at 100.0 µM 98% | [8]; [18] 81% | [9]; at 33.0 µM 72% | [9]; [18] 98% | [9]; at 100.0 µM 97% | [16]; at 33.0 µM 90% | [16]; at 100.0 µM 98% | [10]; at 33.0 µM 94% | [10]; at 100.0 µM 98% | [11]; at 33.0 µM 89% | [11]; at 100.0 µM 98% | [12]; [18] 98% | [13]; at 33.0 µM 91% | [13]; at 100.0 µM 98%
